Experimental findings from PubChem BioAssay AID720708 (National Center for Advancing Translational Sciences (NCATS), 2013) are described below.

Each structure is given as a SMILES string. Among all 360,000 compounds or so, about 660 (0.18%) were called active. Where a call stands in place of a potency, no number is given. Roughly 2% stayed inconclusive and do not appear here. The sample holds actives, similar compounds and a random draw of the others, so the mix is not that of the screen. Calls come from the whole dose curve; as a rule, active = well fitted inhibition curve with a large enough effect; inconclusive = small, poorly fitted or top-dose-only effect; inactive = no such curve, though single readings can be large or run the other way.
Potency is the fitted concentration of half-maximal effect.

Sequence of Rap guanine nucleotide exchange factor 4 (Homo sapiens) (Q8WZA2 whole entry, looked up): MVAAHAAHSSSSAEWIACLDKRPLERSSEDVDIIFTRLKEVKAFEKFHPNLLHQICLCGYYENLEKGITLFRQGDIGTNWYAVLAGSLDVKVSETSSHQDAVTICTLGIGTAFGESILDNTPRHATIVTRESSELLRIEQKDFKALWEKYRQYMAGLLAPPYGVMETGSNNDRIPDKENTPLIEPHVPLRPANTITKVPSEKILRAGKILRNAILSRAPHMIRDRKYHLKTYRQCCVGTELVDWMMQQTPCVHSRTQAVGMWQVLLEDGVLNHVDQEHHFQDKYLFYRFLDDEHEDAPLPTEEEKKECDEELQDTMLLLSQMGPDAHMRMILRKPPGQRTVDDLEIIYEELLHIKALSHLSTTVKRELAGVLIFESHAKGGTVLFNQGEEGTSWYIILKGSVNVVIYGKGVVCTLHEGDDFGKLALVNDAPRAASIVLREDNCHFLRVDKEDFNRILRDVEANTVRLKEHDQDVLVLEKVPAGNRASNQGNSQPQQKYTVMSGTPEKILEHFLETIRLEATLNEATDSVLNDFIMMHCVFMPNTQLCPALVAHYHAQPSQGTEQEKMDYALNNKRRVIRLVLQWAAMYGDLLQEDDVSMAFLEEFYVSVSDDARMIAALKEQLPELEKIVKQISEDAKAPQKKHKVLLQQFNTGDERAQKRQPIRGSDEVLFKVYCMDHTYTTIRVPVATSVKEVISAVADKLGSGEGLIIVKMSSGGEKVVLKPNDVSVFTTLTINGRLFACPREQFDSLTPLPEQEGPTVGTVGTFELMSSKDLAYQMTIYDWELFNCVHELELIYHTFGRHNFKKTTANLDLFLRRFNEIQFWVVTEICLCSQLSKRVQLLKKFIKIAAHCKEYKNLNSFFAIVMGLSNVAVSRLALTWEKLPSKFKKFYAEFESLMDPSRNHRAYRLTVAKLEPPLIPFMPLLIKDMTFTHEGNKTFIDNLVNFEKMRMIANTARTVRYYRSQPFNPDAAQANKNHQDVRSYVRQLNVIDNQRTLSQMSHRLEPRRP

This test concerns the target Rap guanine nucleotide exchange factor 4 (Homo sapiens) (UniProt Q8WZA2). Nature of the test: qHTS for Antagonist of cAMP-regulated guanine nucleotide exchange factor 2 (EPAC2): primary screen. Note: nearly all actives have a fitted effect of over 45% in size. As to conditions: EPAC2 GEF exchange of Rap1B-BODIPY-GDP, fluorescence; series mostly up to 114 µM. Background: Quantitative high-throughput screening tests each substance at several concentrations.
As to `COC(=O)[C@]12CCCCC=C1N(CCC1=CCCCC1)C(=O)[C@H](CC(=O)N1CCSCC1)C2`, the Potency result was “inactive”. The result for `C=C1C2C[C@H](O)C(C)(C)[C@@]2(O)[C@H](O)C[C@]23C[C@@](C)(O)[C@H](CC[C@H]12)[C@H]3O` (stereo partly drawn) reads “inactive”; that for `O=C(O)CCCN1C(=O)C2C3c4ccccc4C(c4ccccc43)[C@@H]2C1=O` (stereo partly drawn), “inactive”. The result for `CCOC(=O)c1cc(S(=O)(=O)NCCc2ccc(OC)c(OC)c2)cn1C` reads “inactive”. Consider `C#CCOCCOCCOCCNc1nc(N2CCN(C(=O)CCCCCCCCCCNC(=O)[C@H](CCCCN)n3cc(C)nn3)CC2)nc(N2CCN(C(=O)CCCCCCCCCCNC(=O)[C@H](CO)n3cc(CCCSC)nn3)CC2)n1`, for which the Potency is 50.1 µM (active). The result for `C#CCOCCOCCOCCNc1nc(N2CCN(C(=O)[C@H](CO)n3cc([C@@H](N)C(C)C)nn3)CC2)nc(N2CCN(C(=O)[C@H](CCC(=O)O)n3cc([C@@H](N)[C@H](C)CC)nn3)CC2)n1` reads “inactive”; that for `C#CCOCCOCCOCCNc1nc(N2CCN(C(=O)CCCCCCCCCCNC(=O)[C@H]([C@@H](C)CC)n3cc(CCCCN=C(N)N)nn3)CC2)nc(N2CCN(C(=O)CCCCCCCCCCNC(=O)[C@H](CO)n3cc(CCCSC)nn3)CC2)n1`, 50.1 µM (active); that for `COCOCCn1cc(CN2CCS(=O)(=O)N(Cc3ccc(-c4cccc(N(C)C)c4)cc3)C(CC(C)C)C2=O)nn1` (stereo not drawn), “inactive”. The result for `O=S(=O)(/N=C(/Nc1ccccc1)c1ccccc1)c1cccs1` reads “inactive”; that for `CC1CCCC(NC(=O)CN2CCN(Cc3ccc(Cl)cc3)C2=O)C1C` (stereo not drawn), “inactive”. Turning to `O=C(OC1CC2CC1[C@H]1CCCCN1C2=O)N1CCOCC1` (stereo partly drawn), the Potency result was “inactive”.

As for `CC(C)N(C(=O)Cn1cc(S(=O)(=O)CC(=O)N2CCOCC2)c2ccccc21)C(C)C`, the Potency result was “inactive”. Next, `CCOC(=O)[C@]12CCCC=C1N(CCC1=CCCCC1)C(=O)[C@H](CC(=O)NCCCCc1ccccc1)C2`: “inactive”; `CCC(=O)NC(Nc1cc(C)ccn1)(C(F)(F)F)C(F)(F)F`: “inactive”; `Cc1ccc2nc(NC(=O)CSc3nc(=O)n(CCCN(C)C)c4c3CCC4)sc2c1`: 79.4 µM (active). In the case of `CC(=O)NNC(=O)c1csc(Cc2c(Cl)sc3ccc(Cl)cc23)n1`, the Potency result was “inactive”. Next, `COC(=O)c1sccc1NC(=O)c1ccc(Cl)cc1`: “inactive”; `CCOC(=O)C1C(C)C(C(C)(C)C)N(S(=O)(=O)c2ccc(C)cc2)C1c1ccccc1` (stereo not drawn): “inactive”.

With `C=C1C(=O)OC2C1CCC(C)=CCCC1(C)OC21` (stereo not drawn), the Potency result is “inactive”. Next, `CC1(C(=O)Nc2ccc3c(c2)OCCO3)CN(S(C)(=O)=O)CC(=O)N1Cc1cccc(F)c1` (stereo not drawn): “inactive”; `Cc1csc(NC(=O)CSc2nc(=O)n(CCCN(C)C)c3c2CCC3)n1`: “inactive”. Consider `CCN1CCN(C(=O)c2cc3cc4ccc(OC)cc4nc3s2)CC1`, for which the Potency entry is “inactive”. The result for `COc1ccc(N(C)S(=O)(=O)c2cccc3nsnc23)cc1` reads “inactive”; that for `CC1CCCN(C(C(=O)Nc2ccc(C(C)C)cc2)c2ccc3c(c2)OCO3)C1` (stereo not drawn), “inactive”. With `COc1ccc(NC(=O)C(C)N2c3cccc4cccc(c34)S2(=O)=O)c(OC)c1` (stereo not drawn), the Potency entry was “inactive”. The result for `COc1cccc(C2CC(c3cccs3)=NN2C(=O)CSC2=NCCS2)c1OC` (stereo not drawn) reads “inactive”. Next, `Cc1c(Cl)c([N+](=O)[O-])nn1CC(=O)NCCCN1CCOCC1`: “inactive”; `CCOC(=O)[C@]12CCCC=C1N(CCC1=CCCCC1)C(=O)[C@H](CC(=O)N1CCN(C(=O)c3ccco3)CC1)C2`: “inactive”.

With `COC(=O)Cn1c(=NC(=O)c2cc(OC)c(OC)c(OC)c2)sc2cc(OC)ccc21`, the Potency entry is “inactive”. The result for `Cc1ccc(NC(=O)CSc2nc(=O)n(CCN(C)C)c3c2CCCC3)c(C)c1` reads “inactive”; that for `CC(C)OC(=O)c1sc2nc3c(cc2c1N)C(=O)CCC3`, “inactive”. Next, `CCCCCn1c(SCCC(C)C)nc2c1c(=O)[nH]c(=O)n2C`: “inactive”; `CCC1Nc2ncnc(N3CCN(c4ccccc4)CC3)c2N(Cc2ccc(Cl)cc2)C1=O` (stereo not drawn): “inactive”; `Cc1ccc(C(=O)N[C@H](C(=O)N2CCN(c3ncccn3)CC2)C(C)C)cc1`: “inactive”. Turning to `N#Cc1c(-c2ccccc2)nc(SCc2cccc(C(F)(F)F)c2)[nH]c1=O`, the Potency was 39.8 µM (active). With `COc1ccccc1N1CCN(C(=O)c2cc(=O)c3cc(C)cc(C)c3o2)CC1`, the Potency entry was “inactive”. Next, `CC(=O)Cc1nsc(NC(=O)c2ccc(Cl)cc2Cl)n1`: “inactive”. On to `COc1cc(N)c(Cl)cc1C(=O)OCC(=O)c1ccc2c(c1)NC(=O)CO2`, for which the Potency result was “inactive”.

Consider `Cc1cc(C)nc(SC2CCCCC2NS(=O)(=O)c2ccc(Cl)cc2)n1` (stereo not drawn), for which the Potency result is “inactive”.

For `O=C(CC1C(=O)NCCN1CC(c1ccccc1)c1ccccc1)NCCc1cn[nH]c1` (stereo not drawn), the Potency result is “inactive”. Next, `OCCC#Cc1ccc(N2C(c3ccsc3)=Cc3ccc(F)cc3C2c2c[nH]c3ccccc23)cc1` (stereo not drawn): “inactive”; `O=C(NC1CCCCC1)C(c1cc2ccccc2o1)n1c(=O)c(-c2ccco2)nc2ccccc21` (stereo not drawn): “inactive”; `CCO/C([O-])=N/c1c[n+](N2CCOCC2)no1`: “inactive”. Next, `COc1ccc(-c2cn[nH]c2-c2ccc(OC)cc2)cc1`: “inactive”; `CCOCCCNC(=O)Cc1cc(=O)[nH]c(=O)[nH]1`: “inactive”.

On to `Cc1cccc(C)c1NC1=NC(=S)N(c2ccc(N(C)C)cc2)C1(C)C`, for which the Potency entry is “inactive”. Turning to `CC(C)C[C@H]1CN([C@@H](CC(C)C)CN2CCC[C@@H]2CN2C(=O)C(=O)NC[C@@H]2Cc2ccccc2)C(=O)C(=O)N1CCc1ccccc1`, the Potency result is “inactive”.

Turning to `CCOCCCNc1c(CC)c(C)c(C#N)c2nc3ccccc3n12`, the Potency entry is “inactive”. As to `O=C(Nc1ccccc1-c1nnn(CC(=O)N2CCCc3ccccc32)n1)c1cccc(Cl)c1`, the Potency result was “inactive”. For `COc1ccc(-c2ccc(CN3C(CC(C)C)C(=O)N(Cc4cn(CC5CCCCC5)nn4)CCS3(=O)=O)cc2)cc1` (stereo not drawn), the Potency entry is “inactive”.

In the case of `CCCCNC(=O)OC(C)CNC(=O)OC` (stereo not drawn), the Potency result was “inactive”. The result for `O=C(Nc1cc(S(=O)(=O)N2CCOCC2)ccc1Cl)c1cc(=O)c2ccccc2o1` reads “inactive”; that for `Cc1ccc(C(C(=O)NC2CCCCC2)N(C(=O)c2csnn2)C2CC2)o1` (stereo not drawn), “inactive”; that for `CCc1nn(CCCC(=O)Nc2ccc(C)c(C)c2)c(=O)c2cc3occc3n12`, “inactive”.

Turning to `N#CC(C(N)=O)=C1CCC2(CC1)OCCCCO2`, the Potency result was “inactive”.

Take `Cc1ccc(Cl)cc1N1CCN(C(=O)c2cccc3c(=O)c(C)c(-c4ccccc4)oc23)CC1`: the Potency is 12.6 µM (active). The result for `O=S(=O)(Nc1cccc(-c2ccc(N3CCOCC3)nn2)c1)c1ccc(Cl)c(Cl)c1` reads “inactive”; that for `C=CCNC(=S)NNC(=O)c1ccc(Br)o1`, “inactive”; that for `O=C1/C(=C/c2ccc(F)cc2)SC(=S)N1NS(=O)(=O)c1ccccc1`, 70.8 µM (active). Next, `N#CCOc1ccc(C2=NO[C@@H]3[C@@H]4C[C@@H]([C@H]5C(=O)N(c6ccc7c(c6)OCO7)C(=O)[C@@H]45)[C@H]23)cc1`: “inactive”.

In the case of `O=C(Nc1cc(Cl)ccc1N1CCOCC1)c1ccc(N2CCCC2=O)cc1`, the Potency result was “inactive”. The result for `COc1ccc(CN(C)C(=O)CC(c2ccccc2)c2ccccc2)cc1` reads 50.1 µM (active).

As for `Cc1ccc(-n2ncc3c2CC(C)(C)CC3NC(=O)CCc2cnn(C)c2)cc1` (stereo not drawn), the Potency result was “inactive”. Next, `CN(CC1CCCO1)S(=O)(=O)c1ccc(C(=O)Nc2ccc([N+](=O)[O-])cc2)cc1` (stereo not drawn): “inactive”. Next, `O=C(NCc1ccccc1)C1CNCC(C(=O)NCc2ccccc2)C1` (stereo not drawn): “inactive”; `CC(C)(C)Cc1c(C2CCCCC2)nc2ccc(Br)cn12`: “inactive”. Next, `O=C(NCCCn1ccnc1)/C(=C\c1ccccc1F)NC(=O)c1ccccc1`: “inactive”.

Turning to `COc1ccc(NC(=O)C(c2ccncc2)n2c(=O)c(-c3cc4ccccc4[nH]3)nc3ccccc32)cc1` (stereo not drawn), the Potency entry was “inactive”.

As for `CCC(CC)C(C(=O)NC1CCCC1)N1CCN(c2cc(C)nc3ccccc23)CC1` (stereo not drawn), the Potency result was “inactive”.

`COc1ccc(S(=O)(=O)N[C@@H]2C=C[C@@H](CC(=O)N3CCc4ccccc4C3)O[C@@H]2CO)cc1`: the Potency entry was “inactive”. The result for `CC(=O)CSc1nc(CCc2ccccc2)c(C#N)c(=O)[nH]1` reads “inactive”. Regarding `COC(=O)c1ccc2nc(-c3cccc(Br)c3)c(Cc3ccc(OC)cc3C)n2c1`, the Potency result was “inactive”. Next, `CN(C)c1ccc(NC(=O)c2ccncc2)c2ccccc12`: “inactive”; `Nc1[nH]c(C(=O)c2ccccc2)c(-c2ccc(Br)cc2)c1C(=O)NC1CC1`: “inactive”; `CC(C)OC(=O)Cn1nc(C(F)(F)F)c2c1CCCC2`: “inactive”.

In the case of `COCCn1nnnc1CN1CCC(NC(=O)Nc2cccc(OC)c2)CC1`, the Potency entry was “inactive”.

For the compound `Cc1[nH]c2ccccc2c1C(=O)c1cc([C@H](NC(=O)OC(C)(C)C)C(C)C)sc1N`, the Potency result is “inactive”. The result for `COc1ccc(CNC(=O)C(=O)NCC2OCCN2C(=O)c2ccc(OC)cc2)cc1` (stereo not drawn) reads “inactive”; that for `CCOc1ccccc1Oc1cn[nH]c1-c1ccc(OC)cc1O`, “inactive”; that for `O=C1NC2(CCCCC2)N=C1c1ccccc1`, “inactive”. Next, `CC1(C(=O)NCc2ccco2)Cc2c(-c3ccc4c(c3)OCO4)ccnc2O1` (stereo not drawn): “inactive”. Next, `O=C(c1cc(S(=O)(=O)N2CCOCC2)ccc1Cl)N1CCOCC1`: “inactive”; `Cc1c(C(=O)NCC2CC2)sc(=O)n1Cc1cccc(F)c1`: “inactive”; `Cn1ccc(=Nc2ccc(NC(=O)c3ccc(N=c4ccn(C)c5ccc([N+](=O)[O-])cc45)cc3)cc2)cc1`: 22.4 µM (active).

As for `Cc1cccc(NS(=O)(=O)c2ccc(C(=O)NCC(C)(C)N3CCOCC3)cc2)c1C`, the Potency entry is “inactive”. Turning to `CNC(=O)c1csc(Cc2c(Cl)sc3ccc(Cl)cc23)n1`, the Potency is 8.91 µM (active). The result for `C#CCOCCOCCOCCNc1nc(N2CCN(C(=O)C([C@@H](C)CC)n3cc(C(N)COC(=O)C(F)(F)F)nn3)CC2)nc(N2CCN(C(=O)[C@H](CCCCN)n3cc(C(N)CC(C)C)nn3)CC2)n1` (stereo partly drawn) reads “inactive”. The result for `O=C(NCc1ccco1)c1cccc(-c2ccc3nncn3c2)c1` reads “inactive”; that for `O=C(c1ccc[nH]c1=S)N1CCN(S(=O)(=O)c2ccc(Br)cc2Cl)CC1`, “inactive”; that for `C#CCOCCOCCOCCNc1nc(N2CCN(C(=O)[C@H](CCCCN)n3cc([C@@H](N)C(C)CC)nn3)CC2)nc(N2CCN(C(=O)[C@H](Cc3ccc(O)cc3)n3cc([C@@H](N)C(C)CC)nn3)CC2)n1` (stereo partly drawn), “inactive”. Next, `CSc1ncccc1C(=O)OCc1ccc(Br)cc1`: “inactive”.

Consider `CCOCCCNC(=O)C(NC(=O)Cc1c[nH]c2ccccc12)c1ccc(OC)cc1` (stereo not drawn), for which the Potency result was “inactive”. Next, `CC1(C)OC(=O)C2=C(C[C@@H](C3CCCC3)O[C@@H]2c2ccc(Cl)cc2)O1`: “inactive”. The result for `COc1ccccc1NC(=O)N1CCCC1C(=O)NCc1cccs1` (stereo not drawn) reads “inactive”.

With `CC(=O)OCC(C)n1c(=O)c2ccccc2n1C(C)=O` (stereo not drawn), the Potency entry was “inactive”.

As for `COC(=O)C[C@@H]1C=C[C@@H](NS(=O)(=O)c2cccc(OC)c2)[C@@H](CO)O1`, the Potency entry was “inactive”. Next, `CCN(c1ccccc1)S(=O)(=O)c1ccc2[nH]c(=O)[nH]c2c1`: “inactive”.

Turning to `N#C/C(C(=O)N1CCOCC1)=C1/SC(Cc2ccc(F)cc2)C(=O)N1c1ccccc1` (stereo not drawn), the Potency entry is “inactive”.
